Source: PubChem BioAssay
Calls of active or inactive are those of the source.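 The calls were made as follows, unless noted: active = fluorescence slope after compound addition differing from the mean of all screened samples at 99.7% confidence, in either direction; inactive = the rest.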

Experiments:
[1] = inhibitors of TNFa-induced NFkB p65 translocation, primary screen, imaging, HUVEC, MLSMR starter and 10KST1 sets (AID 438;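 active = inhibition above 20% together with a positive visual image hit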;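 also: compound added about 3h40 before a 20 min TNFalpha stimulation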;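 as to inhibition: signal is the nuclear over cytoplasmic p65 intensity ratio per well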); conditions: HUVEC TNFa-induced p65 nuclear translocation; cell count: measured here: nuclei count (cytotoxicity indicator), at 2.08 µM; inhibition: at 2 µM, stronger effect = higher value, 0% TNFa-plus-vehicle, 100% no-TNFa wells
[2] = inhibitors of mutant huntingtin aggregation, primary screen, imaging, exon1htt(103Q)mCFP cells, high-content imaging (AID 483;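 active = visual image review flags a hit and inhibition of aggregation exceeds 20%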;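 also: compound exposure lasted 3 days before fixation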;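 as to nuclei count: percent of the per-plate median nuclei count of sample wells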); conditions: exon1htt(103Q)mCFP cell line, aggregate imaging, at 2 µM; inhibition of aggregation: stronger effect = higher value; nuclei count: measured here: cell count, toxicity
[3] = inhibitors of E-selectin induction by TNFa, primary screen, imaging, HUVEC, immunofluorescence, MLSMR starter and 10KST1 sets (AID 487;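 active = visually confirmed hit in the image check and inhibition above 20%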;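 as to inhibition: signal is fraction of cell area covered by stained E-selectin grains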;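 as to nuclei count: 100% = median nuclei count of all wells on the same plate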); conditions: HUVEC TNFalpha-induced E-selectin immunofluorescence imaging, at 2 µM; inhibition: stronger effect = higher value; nuclei count: measured here: cell number, toxicity
[4] = target: Voltage-gated potassium channel subunit beta-2 (Rattus norvegicus) (UniProt P62483); assay: KvBeta enzyme negative modulators, primary screen, biochemical, NADPH fluorescence (AID 622;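 active = fluorescence slope higher than the sample average by over 3 SD, cut at about -0.22 in these data, passing the limit was not always enough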;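 also: slope of raw intensity against log time taken from 70 to 1610 s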); conditions: recombinant KvBeta, 4-cyanobenzaldehyde reduction, at 10 µM, stronger effect = higher value
Sequence of Voltage-gated potassium channel subunit beta-2 (Rattus norvegicus) (P62483 whole entry, looked up): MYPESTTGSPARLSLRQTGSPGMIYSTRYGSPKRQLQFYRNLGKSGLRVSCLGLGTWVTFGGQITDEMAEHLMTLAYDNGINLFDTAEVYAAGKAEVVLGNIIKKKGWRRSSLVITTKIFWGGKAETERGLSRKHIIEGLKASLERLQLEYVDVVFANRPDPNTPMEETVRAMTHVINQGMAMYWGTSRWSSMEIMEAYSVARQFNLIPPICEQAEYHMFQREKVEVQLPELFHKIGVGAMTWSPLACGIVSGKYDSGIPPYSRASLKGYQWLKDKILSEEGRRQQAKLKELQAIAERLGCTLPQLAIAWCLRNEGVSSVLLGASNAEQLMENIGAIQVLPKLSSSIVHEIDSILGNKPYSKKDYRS

[5] = target: Voltage-gated potassium channel subunit beta-2 (Rattus norvegicus) (UniProt P62483); assay: KvBeta positive modulators, primary screen, biochemical, NADPH fluorescence (AID 623;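 active = NADPH fluorescence slope more negative than the mean of all samples by about 3 SD, 99.7% confidence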;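 also: fluorescence intensity change per second fitted from 20 to 320 s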); conditions: Recombinant KvBeta, NADPH fluorescence decrease slope, 10 min; at 10 µM; stronger effect = lower value
[6] = target: Alpha-2C adrenergic receptor (Homo sapiens) (UniProt P18825); assay: modulators of alpha2C/GIRK thallium flux, primary screen, cell-based, HEK293 alpha2C/GIRK1/2 (AID 624); conditions: thallium flux BTC fluorescence, at 10 µM, actives lie on both sides;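 also: slope of fluorescence ratio to pre-addition baseline per second over 15 to 24 s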
Sequence of Alpha-2C adrenergic receptor (Homo sapiens) (P18825 whole entry, looked up): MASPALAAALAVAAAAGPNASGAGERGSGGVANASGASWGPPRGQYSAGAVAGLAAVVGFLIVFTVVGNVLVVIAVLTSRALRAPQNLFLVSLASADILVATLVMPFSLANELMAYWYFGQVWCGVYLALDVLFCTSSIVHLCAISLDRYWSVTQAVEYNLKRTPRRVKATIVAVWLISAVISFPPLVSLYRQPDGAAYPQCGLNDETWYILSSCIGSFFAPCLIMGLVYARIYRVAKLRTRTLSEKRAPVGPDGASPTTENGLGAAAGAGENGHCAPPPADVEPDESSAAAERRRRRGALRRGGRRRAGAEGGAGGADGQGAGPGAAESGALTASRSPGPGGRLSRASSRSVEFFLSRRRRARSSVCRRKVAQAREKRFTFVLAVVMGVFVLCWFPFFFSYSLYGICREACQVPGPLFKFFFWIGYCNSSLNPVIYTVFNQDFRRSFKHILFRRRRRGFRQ

[7] = inhibitors of Sendai virus-induced IRF3 signaling, primary screen, TLR/RLR signaling modifier project, cell-based, Sendai virus stimulus, luciferase, 10K MLSCN set (AID 602276;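 active = inhibition at or above 50% at 10 µM; inactive = inhibition below 50%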;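 also: firefly luciferase from ISG56 promoter only with Renilla not read in this screen; 0% = Sendai virus plus DMSO and 100% = medium plus DMSO without virus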); conditions: HEK293 RL24 IRF3 luciferase reporter, at 10 µM, stronger effect = higher value
[8] = inhibitors of poly I:C-induced TLR3 signaling, primary screen, cell-based, poly I:C stimulus, luciferase, 10K MLSCN set (AID 602277;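 active = inhibition of the reporter signal at or above 50%; inactive = inhibition below 50%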); conditions: HEK293-TLR3 RL24 IRF3 luciferase reporter, at 10 µM, stronger effect = higher value

SMILES | cell count [1] | inhibition [1] | inhibition of aggregation [2] | nuclei count [2] [%] | inhibition [3] | nuclei count [3] [%] | fluorescence slope [4] | NADPH fluorescence slope [5] | slope [6] | inhibition [7] | inhibition [8]
C/C(=N\O)C(C)/[N+]([O-])=C/c1nc(C)c(C)n1O (stereo unspecified) | 611 | 0.2% (inactive) | 12% (inactive) | 106 | 5.3% (inactive) | 98.3 | -0.492 (inactive) | -7.2e-05 (inactive) | 0.00463 (inactive) | 15.5% (inactive) | 20.8% (inactive)
Cc1cnc(C(=O)OCC(=O)Nc2ccc(Cl)cc2Cl)cn1 | 738 | 8.7% (inactive) | -16.9% (inactive) | 119 | -37% (inactive) | 94.9 | -0.51 (inactive) | -5.1e-05 (inactive) | 0.00552 (inactive) | 10.9% (inactive) | 14.7% (inactive)
CN(Cc1ccccc1)C(=O)c1ccc2c(c1)OCO2 | 414 | 10.6% (inactive) | -8.8% (inactive) | 108 |  | 156 | -0.595 (inactive) | -2e-05 (inactive) | 0.0038 (inactive) | 2.22% (inactive) | -20.3% (inactive)
CN(C)CCCn1c(N)c(C#N)c2nc(C#N)c(C#N)nc21 | 735 | -14.6% (inactive) | 0% (inactive) | 128 | -55.1% (inactive) | 106 | -0.0856 (active) | -1.8e-05 (inactive) | 0.00617 (inactive) | 48.9% (inactive) | 79.3% (active)
O=S(=O)(NCc1cn2ccsc2n1)c1ccc2c(c1)OCCO2 | 600 | 8.2% (inactive) | -3.9% (inactive) | 71 | 51.6% (inactive) | 72.2 | -0.502 (inactive) | -3.9e-05 (inactive) | 0.00564 (inactive) | 5.63% (inactive) | 11.2% (inactive)
Cc1cc(C)c2ccc(N)nc2c1O | 408 | 0.1% (inactive) | 22.6% (inactive) | 6.8 | 41.6% (inactive) | 107 | -0.462 (inactive) | -5e-05 (inactive) | 0.00457 (inactive) | 21% (inactive) | 29.8% (inactive)
Cc1cc(C)n(-c2ccc(C(=O)Oc3ccc4c(c3)OCO4)cc2)n1 | 440 | 3.3% (inactive) | 17.6% (inactive) | 100 |  | 148 | -0.468 (inactive) | -2.1e-05 (inactive) | 0.00555 (inactive) | 7.51% (inactive) | 1.41% (inactive)
CC1CCC2C(C1)c1sc(=O)[nH]c1SC2(C)C (stereo unspecified) | 815 | -7.3% (inactive) | 16.6% (inactive) | 98.3 | -18.7% (inactive) | 116 | -0.365 (inactive) | 2e-05 (inactive) | 0.00605 (inactive) | -1.58% (inactive) | 10.1% (inactive)
Cc1ccc2c(CC(=O)OCc3csc(C)n3)coc2c1 | 367 | 0.2% (inactive) | 7.3% (inactive) | 92.6 |  | 106 | -0.44 (inactive) | 2.3e-05 (inactive) | 0.00641 (inactive) | 6.62% (inactive) | 30% (inactive)
